Reference: ChEMBL document CHEMBL1157539, “Thousands of chemical starting points for antimalarial lead identification” (Nature, 2010)

Assays:
Assay type in all cases: functional
Plasmodium falciparum [1] = assay: GSK_TCMDC: Inhibition of Plasmodium falciparum 3D7 in whole red blood cells, using parasite LDH activity as an index of growth. Test compounds present at 2uM
Plasmodium falciparum [2] = assay: GSK_TCMDC: Inhibition of Plasmodium falciparum Dd2 in whole red blood cells, using parasite LDH activity as an index of growth. Test compounds present at 2uM
HepG2 = assay: GSK_TCMDC: Percent inhibition of human HepG2 cell line. Test compounds present at 10uM.

## O=C1CN(C(=O)CCC2CCCC2)C(c2ccc(F)cc2)c2cc(F)ccc2N1 (stereo unspecified)
Plasmodium falciparum [1]
  Inhibition: 100%
Plasmodium falciparum [2]
  Inhibition: 75%
HepG2
  Inhibition: 12%

## CCOc1ccc(C(=O)Nc2cc(Cl)ccc2O)cc1Cl
Plasmodium falciparum [1]
  Inhibition: 83%
Plasmodium falciparum [2]
  Inhibition: 84%
HepG2
  Inhibition: 11%

## N#CCCN1CCN(Cc2cccc(-c3ccc(-c4nc5cc(C(F)(F)F)ccc5[nH]4)cc3)c2)CC1.O=C(O)C(F)(F)F
Plasmodium falciparum [1]
  Inhibition: 100%
Plasmodium falciparum [2]
  Inhibition: 63%
HepG2
  Inhibition: 23%

## O=C(Nc1ccc(C(=O)OCC(c2ccccc2)c2ccccc2)cc1)N[C@@H](Cc1ccc(O)cc1)C(=O)NC1CCN(Cc2ccc(O)cc2)C1.O=C(O)C(F)(F)F (stereo partly specified)
Plasmodium falciparum [1]
  Inhibition: 96%
Plasmodium falciparum [2]
  Inhibition: 0%
HepG2
  Inhibition: 0%

## COc1cc(CCCOc2c(N)nc(N)nc2N)cc(OC)c1OC
Plasmodium falciparum [1]
  Inhibition: 88%
Plasmodium falciparum [2]
  Inhibition: 0%
HepG2
  Inhibition: 8%

## CCNc1cc(C)nc(Nc2ccc(NC(=O)c3ccccc3)cc2)n1
Plasmodium falciparum [1]
  Inhibition: 100%
Plasmodium falciparum [2]
  Inhibition: 63%
HepG2
  Inhibition: 41%

## CCOc1cc2c(cc1OCC)C(c1ccc(O)c(Cl)c1)NCC2.Cl (stereo unspecified)
Plasmodium falciparum [1]
  Inhibition: 98%
Plasmodium falciparum [2]
  Inhibition: 98%
HepG2
  Inhibition: 6%

## CCc1ccc(NC(=O)c2ccc(CN3CCCN(Cc4cccs4)CC3)cc2)cc1.O=C(O)C(F)(F)F
Plasmodium falciparum [1]
  Inhibition: 87%
Plasmodium falciparum [2]
  Inhibition: 0%
HepG2
  Inhibition: 57%

## Cc1ccc2c(c1)c(C1CCN(C(=O)c3ccc([N+](=O)[O-])o3)CC1)cn2C
Plasmodium falciparum [1]
  Inhibition: 97%
Plasmodium falciparum [2]
  Inhibition: 76%
HepG2
  Inhibition: 0%

## CCCCNCc1ccc(-c2nc(CN(Cc3ccc(Cl)c(Cl)c3)C(=O)CN(C)C)cs2)cc1.O=C(O)C(F)(F)F
Plasmodium falciparum [1]
  Inhibition: 100%
Plasmodium falciparum [2]
  Inhibition: 51%
HepG2
  Inhibition: 36%

## COc1ccc(NS(=O)(=O)c2cccc(C(=O)Nc3ccc(C(F)(F)F)cc3)c2)cc1N1CCN(CC(C)C)CC1.O=C(O)C(F)(F)F
Plasmodium falciparum [1]
  Inhibition: 94%
Plasmodium falciparum [2]
  Inhibition: 4%
HepG2
  Inhibition: 5%

## CCCOc1ccc(CCNCCCCNCCc2ccc(OCCC)c3ccccc23)c2ccccc12.CS(=O)(=O)O
Plasmodium falciparum [1]
  Inhibition: 93%
Plasmodium falciparum [2]
  Inhibition: 52%
HepG2
  Inhibition: 100%

## Cc1ccc(NC(=O)NC2CCN(CCC(NC(=O)Cc3ccccc3)c3ccc(Cl)c(Cl)c3)CC2)cc1 (stereo unspecified)
Plasmodium falciparum [1]
  Inhibition: 100%
Plasmodium falciparum [2]
  Inhibition: 2%
HepG2
  Inhibition: 16%

## c1cn(CCCNc2ncc(-c3ccsc3)c(-c3nccs3)n2)cn1
Plasmodium falciparum [1]
  Inhibition: 94%
Plasmodium falciparum [2]
  Inhibition: 51%
HepG2
  Inhibition: 0%

## Cc1cccc(Cn2nc(-c3ccccc3)c(N3CCCCC3)cc2=O)c1
Plasmodium falciparum [1]
  Inhibition: 98%
Plasmodium falciparum [2]
  Inhibition: 0%
HepG2
  Inhibition: 29%

## CCc1c[nH]c2c(N3CCCS3(=O)=O)cc(C(=O)N[C@@H](Cc3ccccc3)[C@H](O)CNC(C)(C)CCCC(C)C)cc12
Plasmodium falciparum [1]
  Inhibition: 96%
Plasmodium falciparum [2]
  Inhibition: 98%
HepG2
  Inhibition: 13%

## c1ccc2sc(Sc3ncnc4sccc34)nc2c1
Plasmodium falciparum [1]
  Inhibition: 100%
Plasmodium falciparum [2]
  Inhibition: 100%
HepG2
  Inhibition: 7%

## CC(C)Oc1ccc(N2CCN(CCCCNC(=O)c3ccc(NC(=O)c4ccc(Cl)cc4)cc3)CC2)c(OC(C)C)c1
Plasmodium falciparum [1]
  Inhibition: 100%
Plasmodium falciparum [2]
  Inhibition: 85%
HepG2
  Inhibition: 31%

## COc1ccc2ncc(F)c([C@H](O)CN3CCC(NCc4ccc5c(c4)NC(=O)CS5)CC3)c2c1.Cl
Plasmodium falciparum [1]
  Inhibition: 100%
Plasmodium falciparum [2]
  Inhibition: 98%
HepG2
  Inhibition: 7%

## Cc1cc(N[C@@H](CC(C)C)C(=O)NC2CCCC2)nc(NCc2ccccc2C)n1.O=C(O)C(F)(F)F
Plasmodium falciparum [1]
  Inhibition: 98%
Plasmodium falciparum [2]
  Inhibition: 44%
HepG2
  Inhibition: 2%

## COc1cc(C2CCN(CCCCNC(=O)c3ccc(NC(=O)c4ccc(Cl)c(Cl)c4)cc3)CC2)ccc1OC(C)C
Plasmodium falciparum [1]
  Inhibition: 100%
Plasmodium falciparum [2]
  Inhibition: 96%
HepG2
  Inhibition: 45%

## CCC(Cc1cnc2nc(N)nc(N)c2n1)c1ccc(C(=O)N[C@@H](CCC(=O)O)C(=O)O)cc1 (stereo partly specified) [EDATREXATE]
Plasmodium falciparum [1]
  Inhibition: 93%
Plasmodium falciparum [2]
  Inhibition: 98%
HepG2
  Inhibition: 64%

## CC1CCN(Cc2c(O)ccc3c(O)c(-c4nc5ccccc5s4)c(=N)oc23)CC1
Plasmodium falciparum [1]
  Inhibition: 98%
Plasmodium falciparum [2]
  Inhibition: 99%
HepG2
  Inhibition: 2%

## NC(=O)c1ccc(-c2ccc3ccnc(N)c3c2)cc1.O=C(O)C(F)(F)F
Plasmodium falciparum [1]
  Inhibition: 100%
Plasmodium falciparum [2]
  Inhibition: 98%
HepG2
  Inhibition: 56%

## CC(C)COc1ccc(Cl)cc1Cc1nc(-c2nc3ccc(N4CCN(C)CC4)nc3[nH]2)cs1.Cl
Plasmodium falciparum [1]
  Inhibition: 99%
Plasmodium falciparum [2]
  Inhibition: 27%
HepG2
  Inhibition: 29%

## CCN(CC)CCCSc1ccc(-c2ccc(SCCCN(CC)CC)cc2)cc1
Plasmodium falciparum [1]
  Inhibition: 87%
Plasmodium falciparum [2]
  Inhibition: 30%
HepG2
  Inhibition: 38%

## CN1CCCN(Cc2cccc(-c3ccc(CNC(=O)c4cccc(Cl)c4)c(F)c3)c2)CC1.O=C(O)C(F)(F)F
Plasmodium falciparum [1]
  Inhibition: 96%
Plasmodium falciparum [2]
  Inhibition: 38%
HepG2
  Inhibition: 56%

## Clc1ccc(OCc2ccccc2)c(-c2nc(-c3nc4ncc(Br)cc4[nH]3)cs2)c1
Plasmodium falciparum [1]
  Inhibition: 100%
Plasmodium falciparum [2]
  Inhibition: 77%
HepG2
  Inhibition: 0%

## O=C(NC1CCCCCC1)[C@@H]1CCCN1C(=O)c1ccc(O)c(-c2ccc(Cl)c(Cl)c2)c1
Plasmodium falciparum [1]
  Inhibition: 99%
Plasmodium falciparum [2]
  Inhibition: 98%
HepG2
  Inhibition: 0%

## Cl.N#Cc1ccc(NC(=O)c2ccc(Cc3ccc4c(c3)CCN(C3CCC3)CC4)cn2)cc1
Plasmodium falciparum [1]
  Inhibition: 91%
Plasmodium falciparum [2]
  Inhibition: 2%
HepG2
  Inhibition: 66%

## CCCCCCNC(=O)c1nn(CCN2CCC(N3CCCC3)CC2)cc1-c1ccc(Cl)c(Cl)c1
Plasmodium falciparum [1]
  Inhibition: 100%
Plasmodium falciparum [2]
  Inhibition: 33%
HepG2
  Inhibition: 31%

## COc1cc2c(cc1OC)CN(c1cc(N)c3cc(OC)c(OC)cc3n1)CC2.CS(=O)(=O)O
Plasmodium falciparum [1]
  Inhibition: 100%
Plasmodium falciparum [2]
  Inhibition: 99%
HepG2
  Inhibition: 23%

## O=c1cc(NCCCCNCc2cccc(Br)c2)[nH]c2ccccc12
Plasmodium falciparum [1]
  Inhibition: 98%
Plasmodium falciparum [2]
  Inhibition: 19%
HepG2
  Inhibition: 0%

## O=C(OCc1ccccn1)c1nc2ccccc2[nH]1
Plasmodium falciparum [1]
  Inhibition: 92%
Plasmodium falciparum [2]
  Inhibition: 97%
HepG2
  Inhibition: 63%

## Cc1cccc2nc(-c3ccc(-c4cccc(CN5CCC(C(N)=O)CC5)c4)s3)[nH]c12.O=C(O)C(F)(F)F
Plasmodium falciparum [1]
  Inhibition: 86%
Plasmodium falciparum [2]
  Inhibition: 16%
HepG2
  Inhibition: 1%

## Cc1cc(C)c(C)c(S(=O)(=O)N2CCCCC(c3ccc(F)c(F)c3)=N2)c1C
Plasmodium falciparum [1]
  Inhibition: 86%
Plasmodium falciparum [2]
  Inhibition: 60%
HepG2
  Inhibition: 5%

## CCCC(C)Nc1nc(C)cc(N[C@@H](CC(C)C)C(=O)NCc2ccc(C)cc2)n1.O=C(O)C(F)(F)F (stereo partly specified)
Plasmodium falciparum [1]
  Inhibition: 98%
Plasmodium falciparum [2]
  Inhibition: 51%
HepG2
  Inhibition: 16%

## Cc1cc(-c2ccc(CNC3Cc4ccccc4C3)cc2)ccc1S(=O)(=O)NCCN1CCCC1.O=C(O)C(F)(F)F
Plasmodium falciparum [1]
  Inhibition: 100%
Plasmodium falciparum [2]
  Inhibition: 73%
HepG2
  Inhibition: 99%

## COc1ccccc1OCCN(CC(O)COc1cccc2[nH]c3ccccc3c12)CC(O)COc1cccc2[nH]c3ccccc3c12 (stereo unspecified)
Plasmodium falciparum [1]
  Inhibition: 97%
Plasmodium falciparum [2]
  Inhibition: 96%
HepG2
  Inhibition: 16%

## COc1cccc(OC)c1OCCCOc1c(C)nc(N)nc1N.Cl
Plasmodium falciparum [1]
  Inhibition: 97%
Plasmodium falciparum [2]
  Inhibition: 0%
HepG2
  Inhibition: 31%

## Cc1onc(-c2ccc(Cl)cc2)c1-c1ccnn1S(=O)(=O)c1ccc(Cl)cc1
Plasmodium falciparum [1]
  Inhibition: 100%
Plasmodium falciparum [2]
  Inhibition: 99%
HepG2
  Inhibition: 0%

## Cc1ccc(O)cc1Nc1ccnc2cc(-c3csc(CNCCN4CCOCC4)n3)ccc12
Plasmodium falciparum [1]
  Inhibition: 100%
Plasmodium falciparum [2]
  Inhibition: 99%
HepG2
  Inhibition: 6%

## CC(C)c1ccc(C=CC(=O)N2CCC(CCN3CCC(c4c[nH]c5ccccc45)CC3)CC2)cc1
Plasmodium falciparum [1]
  Inhibition: 93%
Plasmodium falciparum [2]
  Inhibition: 11%
HepG2
  Inhibition: 85%

## COc1cc(-c2ccccc2)ccc1C(=O)Nc1ccc2c(c1)N(C)CCC2
Plasmodium falciparum [1]
  Inhibition: 85%
Plasmodium falciparum [2]
  Inhibition: 75%
HepG2
  Inhibition: 15%

## [O-][s+]1nc(NCCCN(Cc2cccs2)c2ccccn2)c(NCc2ccccc2)n1 (stereo unspecified)
Plasmodium falciparum [1]
  Inhibition: 92%
Plasmodium falciparum [2]
  Inhibition: 25%
HepG2
  Inhibition: 10%

## COc1cccc(-c2cc(C(=O)Nc3ccc4[nH]c(-c5ccccc5)nc4c3)[nH]n2)c1.O=C(O)C(F)(F)F
Plasmodium falciparum [1]
  Inhibition: 100%
Plasmodium falciparum [2]
  Inhibition: 65%
HepG2
  Inhibition: 68%

## Cc1ccc(NC(=O)c2ccc(N3CCN(c4ccncc4)CC3)cn2)cc1F.O=C(O)C(F)(F)F
Plasmodium falciparum [1]
  Inhibition: 98%
Plasmodium falciparum [2]
  Inhibition: 77%
HepG2
  Inhibition: 2%

## O=C(O)C(F)(F)F.OCCN1CCN(Cc2cccc(-c3ccc(-c4nc5cc(C(F)(F)F)ccc5[nH]4)cc3)c2)CC1
Plasmodium falciparum [1]
  Inhibition: 100%
Plasmodium falciparum [2]
  Inhibition: 85%
HepG2
  Inhibition: 19%

## O=C(/C=C/c1ccc(Cl)c(Cl)c1)NCCCCCCN1CCN(C(=O)Nc2cccc(Cl)c2)CC1
Plasmodium falciparum [1]
  Inhibition: 85%
Plasmodium falciparum [2]
  Inhibition: 2%
HepG2
  Inhibition: 33%

## Cc1nc(Nc2ccc(C)c(Cl)c2)c2c(C)noc2n1
Plasmodium falciparum [1]
  Inhibition: 94%
Plasmodium falciparum [2]
  Inhibition: 72%
HepG2
  Inhibition: 0%

## CN1CCN(c2cc(-c3cccnc3)nc(-c3ccncc3)n2)CC1
Plasmodium falciparum [1]
  Inhibition: 100%
Plasmodium falciparum [2]
  Inhibition: 89%
HepG2
  Inhibition: 11%

## CCCCN(Cc1cccc(C(F)(F)F)c1Cl)c1ccc(C(O)(C(F)(F)F)C(F)(F)F)cc1.O=C(O)C(F)(F)F
Plasmodium falciparum [1]
  Inhibition: 91%
Plasmodium falciparum [2]
  Inhibition: 55%
HepG2
  Inhibition: 10%

## O=C(NCC1CCN(CCN2CCc3ccc4c(c3C2)OCO4)CC1)c1ccc(-c2ccc(C(F)(F)F)cc2)cc1
Plasmodium falciparum [1]
  Inhibition: 93%
Plasmodium falciparum [2]
  Inhibition: 34%
HepG2
  Inhibition: 66%

## COc1ccc(Nc2ncc(Cl)c(Nc3cccnc3C(N)=O)n2)cc1N1CCN(C)CC1.Cl
Plasmodium falciparum [1]
  Inhibition: 95%
Plasmodium falciparum [2]
  Inhibition: 97%
HepG2
  Inhibition: 77%

## O=C(Cn1c(SCc2cccc(F)c2F)cc(=O)c2ccccc21)N(CCN1CCCCC1)Cc1ccc(-c2ccc(C(F)(F)F)cc2)cc1.O=C(O)C(O)C(O)C(=O)O
Plasmodium falciparum [1]
  Inhibition: 99%
Plasmodium falciparum [2]
  Inhibition: 82%
HepG2
  Inhibition: 41%

## COc1cc2nc(Cl)nc(Nc3ccncc3)c2cc1OC.Cl
Plasmodium falciparum [1]
  Inhibition: 86%
Plasmodium falciparum [2]
  Inhibition: 33%
HepG2
  Inhibition: 11%

## CCCCCn1c(Sc2ccc(C#N)c([N+](=O)[O-])c2)nnc1-c1cccs1
Plasmodium falciparum [1]
  Inhibition: 91%
Plasmodium falciparum [2]
  Inhibition: 38%
HepG2
  Inhibition: 19%
